Measurements reported in the supplement of paper PMC12636033.
± gives the standard deviation of the averaged measurements. The full ranking holds about 33,000 sequences; the median of “E-score (rank enrichment, -0.5 to 0.5)” is about -0.0043, and the highest 2% start at about 0.24. The full list was thinned out, with the highest values kept by preference.

tested on: 2Sp-muMax20 (muMax20 with two 2,6-bis(methyl)pyridine Cys staples); assay: PBM 8-mer E-score (E-score (rank enrichment, -0.5 to 0.5)); higher = stronger preferential binding
Protocol: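 Protein binding microarray (universal PBM chip covering all 10-mers in fixed probe flanks) with chemically synthesized human Max(13-93) bHLH-LZ analogs (not full-length Max) bearing noncanonical residues (hArg, Tha, Aib, Nle at 65) and aromatic Cys staples. Read-out per 8-mer (and its reverse complement): E-score (rank-based enrichment, -0.5 to 0.5) and Z-score of median probe intensity.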

Sequence | PBM 8-mer E-score
GTAGGGGA | 0.29 ± 0.033
CACATGCG | 0.166 ± 0.097
ATGCGCCG | -0.102 ± 0.045
AAACATGT | 0.287 ± 0.008
TGCGCACA | 0.124 ± 0.025
ACATTATC | 0.159 ± 0.038
AACATGCG | 0.253 ± 0.035
AATATTTA | 0.282 ± 0.036
ACGATACA | 0.0917 ± 0.079
AGCGTGCG | 0.178 ± 0.02
AAGCACTA | 0.0985 ± 0.0016
AAATATCA | 0.132 ± 0.038
ATACAGTC | 0.0481 ± 0.076
GTGCGCAA | -0.0392 ± 0.038
CTGGCAAG | -0.0269 ± 0.07
AAGCTGAC | -0.0135 ± 0.013
CAAATGGG | 0.236 ± 0.052
CGGACAAA | -0.0707 ± 0.0079
AGTGCAAG | 0.0261 ± 0.015
ACCCCTAA | 0.163 ± 0.11
CTGCATTC | -0.000675 ± 0.052
AGGTATCG | -0.0734 ± 0.073
ACTAAATA | 0.249 ± 0.018
CTTATAAA | 0.184 ± 0.071
AATGATAC | 0.193 ± 0.13

Sequence | PBM 8-mer E-score
CGTATAAG | 0.0589 ± 0.0073
CCAAAGGA | -0.134 ± 0.0027
GTATTAGA | 0.182 ± 0.073
GCAACCGA | -0.233 ± 0.078
GTAATCTA | 0.259 ± 0.056
TTTATAAA | 0.246 ± 0.074
AGTGCATG | 0.0577 ± 0.061
GCAATTGA | 0.0718 ± 0.079
AGGAATGA | 0.0595 ± 0.018
ACTGTGGC | -0.025 ± 0.13
ATTACATA | 0.0685 ± 0.037
CTAAATAA | 0.126 ± 0.07
GCCGAAGA | -0.0625 ± 0.053
CTATGGGC | -0.0549 ± 0.074
GATAAACC | -0.167 ± 0.039
GATTTTCC | -0.0716 ± 0.0054
CATGTACG | 0.2899 ± 0.0015
GATATATC | 0.102 ± 0.037
AAAGCGCA | 0.18 ± 0.0096
AATTACCC | 0.237 ± 0.0059
GCACATGA | 0.151 ± 0.036
ATATTCAA | 0.157 ± 0.012
ACGTGCCG | 0.0769 ± 0.0064
CACCCTCG | 0.07079 ± 0.00033
CATACAAA | 0.0246 ± 0.065

Sequence | PBM 8-mer E-score
CTCGGGTA | -0.193 ± 0.024
GAGCCAGA | -0.216 ± 0.14
AAATACTA | 0.183 ± 0.026
AGAACACC | 0.0163 ± 0.039
CGTGACTA | 0.0126 ± 0.018
CTAATCTA | 0.0847 ± 0.035
CTACCCCC | -0.195 ± 0.12
CGTCCTAG | -0.188 ± 0.035
AGAATTTA | 0.284 ± 0.096
AAGTTTCG | 0.0139 ± 0.064
GCTTTTAA | -0.0089 ± 0.0068
CAATATGA | 0.189 ± 0.055
CATCTTGA | 0.00562 ± 0.03
GCCAGGGC | -0.343 ± 0.022
GCTTCAGA | -0.0923 ± 0.073
CGTAATAG | 0.118 ± 0.1
GAATACGC | 0.0401 ± 0.069
TGACATAA | 0.128 ± 0.05
ACTGATTA | 0.0334 ± 0.067
GAGCATGC | 0.233 ± 0.065
TCCCATAA | 0.0959 ± 0.053
ATACAGTA | 0.259 ± 0.013
CTTGATTA | 0.0552 ± 0.1
ATCCCCAC | 0.247 ± 0.038
ACCTTGAC | 0.00626 ± 0.011

Sequence | PBM 8-mer E-score
GACGCGAC | -0.108 ± 0.084
GGCATGCA | 0.0431 ± 0.062
GTGTTAAC | -0.0129 ± 0.032
TTCTAAAA | -0.19 ± 0.05
ACGTGCAT | 0.195 ± 0.096
ACAGATGG | 0.0291 ± 0.022
ATGGTATG | 0.0455 ± 0.0021
GCGAGGTA | -0.144 ± 0.19
ATAGCATA | 0.204 ± 0.038
ACGGGTGA | -0.227 ± 0.052
CCATGTTA | 0.155 ± 0.054
CGAGGAAC | -0.084 ± 0.029
CATGCTTA | 0.223 ± 0.018
CGTGATCA | 0.245 ± 0.036
GCAATTGC | 0.242 ± 0.013
AAACAATG | 0.121 ± 0.021
AACCACGC | 0.0757 ± 0.035
GGCCGTAC | 0.0557 ± 0.032
GCTGATTA | 0.273 ± 0.011
AATGTAAT | 0.189 ± 0.0034
ACCGGTCG | -0.287 ± 0.03
CAACTATA | 0.203 ± 0.018
TATCTTGA | 0.123 ± 0.099
ACGGGGCG | 0.0718 ± 0.047
ACAATACA | 0.0638 ± 0.061

Sequence | PBM 8-mer E-score
ATGCAGTA | 0.0482 ± 0.088
AGCATGAC | 0.243 ± 0.051
ATATATGA | 0.293 ± 0.049
GTCCAAAA | -0.0163 ± 0.058
GGCGCACC | -0.281 ± 0.032
CCATTATC | 0.157 ± 0.04
ACCTTAAT | 0.0925 ± 0.027
ATTTTGTA | 0.239 ± 0.12
GTGATGTA | 0.268 ± 0.018
GGATAAAA | 0.0526 ± 0.098
ACGTCCAT | -0.0323 ± 0.032
GTTATAGA | 0.175 ± 0.05
ATAACTTC | 0.0494 ± 0.033
AATAATGG | 0.126 ± 0.043
TCATGTAA | 0.0907 ± 0.036
GTATAGAC | 0.121 ± 0.0088
CGCACGCC | -0.0203 ± 0.1
ATACGTAT | 0.339 ± 0.022
CGGGGACA | -0.0692 ± 0.1
CAAGCTGA | 0.0436 ± 0.058
AGGGCGGA | -0.101 ± 0.0044
TATGCGCA | 0.267 ± 0.026
GTATTAAA | 0.134 ± 0.014
GGGGAACA | 0.124 ± 0.0046
GTAATTAA | 0.123 ± 0.033

Sequence | PBM 8-mer E-score
ACTATAAT | 0.1911 ± 0.00057
ACGTGCAC | 0.273 ± 0.051
TATAGAGA | -0.0265 ± 0.04
ATGCATTC | 0.285 ± 0.048
ACAAACTA | 0.115 ± 0.0062
CCCGACTC | -0.0283 ± 0.023
ATATAGTA | 0.231 ± 0.019
AGGAGGGC | -0.104 ± 0.14
CACGTGTA | 0.389 ± 0.023
AGGCCCGA | -0.161 ± 0.0046
GACTAGCA | 0.102 ± 0.099
AATATTTC | 0.0962 ± 0.04
ACGGAGTC | -0.0911 ± 0.056
CCATAATC | 0.159 ± 0.019
CTGGGTCA | -0.0254 ± 0.017
AGGATCAA | -0.0715 ± 0.043
GATGGGTA | 0.249 ± 0.014
CATACTAA | 0.1447 ± 0.00064
AATTAGTA | 0.268 ± 0.0095
CTAACACA | 0.0336 ± 0.063
GGCTTACC | -0.108 ± 0.026
AAATAGCC | 0.155 ± 0.026
GATGCGTA | 0.12 ± 0.027
ACTATATG | 0.196 ± 0.0091
ACGTGTAT | 0.336 ± 0.015

Sequence | PBM 8-mer E-score
AATATGTG | 0.191 ± 0.037
ATATCCCC | 0.28 ± 0.028
AGGAGGCG | 0.0177 ± 0.059
CTATATGC | 0.159 ± 0.037
CTATGACA | 0.106 ± 0.0052
GAATTGAA | 0.0949 ± 0.085
GTATTTTA | 0.0916 ± 0.055
AACGCGTG | 0.13 ± 0.022
GAAATTTC | 0.114 ± 0.052
GGTTTTTA | 0.118 ± 0.05
AAGAAGCT | -0.12 ± 0.0019
GCTAAGTA | 0.034 ± 0.091
GCGTGTTA | 0.103 ± 0.02
ACTGCCAA | 0.0746 ± 0.053
TATTAATA | 0.274 ± 0.1
CTAATATA | 0.1721 ± 0.00093
CATCTATA | 0.288 ± 0.024
CCGGCAGA | -0.154 ± 0.1
ATAAGGAC | 0.0211 ± 0.092
ACGCGTGC | 0.177 ± 0.049
TGACTACA | 0.0909 ± 0.018
ACCCCTAT | 0.267 ± 0.044
